We go through 14 molecules from PubChem BioAssay (NCI).

SMILES strings stand for the structures. Values joined by “and” are separate entries in the source; they are usually repeats but may differ in a detail not shown here. Equal entries are not always repeated. About 83,000 compounds went through this panel and 20% of them were active in at least one assay; those are over-represented in the sample as a whole.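 Single-dose data. Exposure time 48 hours. Values below 10 considered active.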 Active and inactive are the calls of the source.

The test system of this assay is MDA-MB-468 breast. In words: NCI-60 one-dose screen, 48 h (100 = growth as untreated, 0 = no growth, -100 = all killed). Particulars: 10 µM unless noted.
Regarding `Clc1cc2c(nn1)Nc1ccccc1S2`, the growth was 96.9% (inactive).
On to `C[C@]12CCC(=O)C=C1CCC1C2[C@@H](O)C[C@@]2(C)C1CC[C@]2(O)C(=O)COC(=O)CCC(=O)O` (some centres undefined), for which the growth is 109% (inactive).
For `O=C(CCN1CCCC1)c1ccc([N+](=O)[O-])cc1`, the growth is 85.3% (inactive).
For `O=C(Cn1nncc1CN1C(=O)CSC1=O)Nc1ccc(F)cc1`, the growth was 104% (inactive).
For the molecule `CN(CCCNC(=O)Cc1ccc2ccc3cccc4ccc1c2c34)CCCNc1cc(-c2ccc3ccccc3c2)nc2ccccc12`, the growth is -78.4% (active).
As to `COc1ccc(C(=O)/C=C/c2c(C(F)(F)F)nc3sccn23)cc1OC`, the growth was -21.1% (active).
The figure for `Nc1ncc(-c2ccc3ncnc(N4CCc5cc(F)c(Cl)cc54)c3c2)cn1` is 15.8% (inactive) and -64% (active).
The figure for `O=C(NS(=O)(=O)c1ccc2ccccc2c1)n1cc(-c2ccncc2)c(-c2ccc(Cl)c(O)c2)n1` is 78.3% (inactive); for `N#Cc1ccccc1OCC(=O)Nc1nc2c(s1)COc1ccccc1-2` it is 98.7% (inactive); for `Nc1c(C(=O)Nc2cccc3c2OCCO3)sc2nc3c(cc12)C(=O)CCC3` it is 18.7% (inactive).
In the case of `COc1cc2ncnc(Nc3ccc(S(=O)(=O)Nc4cc(C)on4)cc3)c2cc1OCCCN1CCOCC1`, the growth is 103% (inactive).
`Cc1ccc(S(=O)(=O)N(CC[C@@H]2C[C@H]2c2cc3ccccc3o2)C(=O)NC2CCCCC2)cc1`: the growth was 95.3% (inactive).
On to `ClC(Cl)c1nc(-c2cccnc2)n2nc(-c3ccccc3)cc2n1`, for which the growth is -29.7% (active).
Regarding `CC1Cc2c(ncnc2-n2cnc3ccccc32)N(C)c2ccccc21` (centres undefined), the growth is 9.47% (active).
